ST2 IL33 inh = inhibitors of human ST2 (IL1RL1) binding to IL-33, primary screen, biochemical, AlphaLISA. Interleukin-1 receptor-like 1 (Homo sapiens), Q01638. AlphaLISA ST2-Fc/biotin-IL-33 interaction, 1 h. inhibition, % for hits at 17 µM. hit rate 2.3% among 78,000; in the data active = inhibition above about 30%
Target sequence (Q01638 whole entry, looked up): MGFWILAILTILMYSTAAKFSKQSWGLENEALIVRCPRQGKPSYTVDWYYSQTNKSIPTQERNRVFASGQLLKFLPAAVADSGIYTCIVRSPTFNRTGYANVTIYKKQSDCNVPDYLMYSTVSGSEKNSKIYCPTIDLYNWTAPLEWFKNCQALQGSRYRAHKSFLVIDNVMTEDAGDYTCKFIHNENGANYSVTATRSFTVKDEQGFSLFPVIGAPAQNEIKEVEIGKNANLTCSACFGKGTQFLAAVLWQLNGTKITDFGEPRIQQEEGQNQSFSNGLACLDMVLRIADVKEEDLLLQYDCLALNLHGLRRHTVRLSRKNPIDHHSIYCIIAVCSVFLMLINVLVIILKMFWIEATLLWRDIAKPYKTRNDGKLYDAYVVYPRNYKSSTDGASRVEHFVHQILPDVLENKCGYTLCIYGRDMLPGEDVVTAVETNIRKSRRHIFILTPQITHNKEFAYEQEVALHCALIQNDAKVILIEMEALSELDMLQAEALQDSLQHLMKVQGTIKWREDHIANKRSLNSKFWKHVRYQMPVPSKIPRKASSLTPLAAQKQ
* marks the source's active call; other numbers are inactive results; i = inactive. This is one part of a sample in which hits are shown more often than they occur.

SMILES	ST2 IL33 inh
COc1ccc(/C=C2/c3cc(C)ccc3-c3ncccc32)cc1	31.0%*
O=C(NCc1ccc(Cl)cc1)C(=O)Nc1ccc([N+](=O)[O-])cc1	i
COCCNC(=O)c1cc2cc3ccc(Cl)cc3nc2o1	i
N#C/C(=C\c1cccs1)c1nc(-c2ccc(Cl)cc2)cs1	46.0%*
C/C=C(\C)C(=O)NCC1Cc2cccc(-c3ncccn3)c2O1 (stereo not given)	i
Cc1cccc2sc(NC(=O)c3ccc(S(=O)(=O)N4CCc5ccccc54)cc3)nc12	i
O=C(NC(c1ccco1)C(F)(F)F)c1nc(N2CCCC2)nc2c1CCCC2 (stereo not given)	i
CCN(CC)CCNC(=O)c1sc2ncnc(N3CCCCC3C)c2c1C (stereo not given)	i
COc1ccc(C(=O)Nc2ccc(Nc3nc(C)cc(Nc4ccc(C)cc4)n3)cc2)cc1OC	i
COc1ccc(N2C(=O)C3C(c4ccc(F)cc4)OC4(C(=O)c5ccccc5C4=O)C3C2=O)cc1 (stereo not given)	i
O=C(CN1C(=O)C(=O)c2ccccc21)NCCOc1ccccc1	i
COc1cc(C2C(C#N)=C(N)OC3=C2C(=O)CC(C)(C)C3)ccc1OCC(N)=O (stereo not given)	i
CC(C)CN1C(=O)c2ccc(S(=O)(=O)c3ccc4c(c3)C(=O)N(CC(C)C)C4=O)cc2C1=O	i
Cc1cccc(-c2noc([C@@H]3C[C@@H](O)CN3Cc3cccs3)n2)c1	i
COc1cccc(OC)c1C(=O)Nc1c2c(nn1-c1cccc(C)c1C)CS(=O)C2 (stereo not given)	i
CC(C)(C)N1C(=O)c2ccc(S(=O)(=O)c3ccc4c(c3)C(=O)N(C(C)(C)C)C4=O)cc2C1=O	30.0%*
N#Cc1nc(COc2ccccc2Cl)oc1N1CCCC1	73.0%*
CCN(CC)C(=O)Sc1nc2ccccc2s1	i
COc1cc(Br)cc(/C=C/c2ccc3cccc(O)c3n2)c1O	38.0%*
COc1cc(C=C2C(=O)OC(C)(C)OC2=O)cc(Br)c1O	i
CCCC(=O)Nc1ccc(Nc2nc(C)cc(Nc3ccc(OC)cc3)n2)cc1	i
Cc1ccc(N2NC(=O)/C(=C/c3ccc(Cl)cc3)C2=O)cc1Cl	i
CC(C)Cc1nc2sc3c(N4CCOCC4)ncnc3c2c2c1COC(C)(C)C2	i
CCOc1ccc(-n2c(-c3ccco3)nc3c(cnn3-c3ccc(F)cc3)c2=O)cc1	33.0%*
CCOC(=O)N1CCC(N2CCC3(CCCN(Cc4cccc(C)c4)C3)C2)CC1 (stereo not given)	i
SMILES	ST2 IL33 inh
Cc1ccc(S(=O)(=O)N2CCN(c3ccccc3)CC2)cc1	i
COc1ccccc1N1CCN(C2CCCN(Cc3ccccc3-c3ccco3)C2)CC1 (stereo not given)	i
COc1ccccc1Oc1nc2c(c(=O)n(C)c(=O)n2C)n1Cc1ccccc1F	31.0%*
Cc1cnc(C)c(-c2cc(O)c3c(c2)CN(Cc2snnc2C)CCO3)n1	i
CCOC(=O)c1ccc(NC(=O)CSc2nc(-c3ccc(OCC)cc3)nc3cc(=O)[nH]n23)cc1	i
O=C(Cc1cccs1)Nc1ccccc1NC(=O)Cc1cccs1	i
Oc1ccccc1CN1C[C@H](O)C[C@H]1c1nc(-c2ccc3c(c2)OCO3)no1	i
COCCN[C@H]1[C@@H]2OC[C@@H](O2)[C@@H](NCc2ccc(-c3ccccc3)cc2)[C@@H]1O	36.0%*
CCN(CC)CCCNC(=O)c1c(-c2c(Cl)cccc2Cl)noc1C	i
CN1CC2(CCCN(C(=O)CCc3nc(Cl)n[nH]3)CC2)OC1=O (stereo not given)	i
Cc1ccc(-n2cc(CNCCc3ccccn3)c(-c3cccc(C)c3)n2)cc1	i
CCn1cc(C(=O)N2CCN(C)CC2)c2cc(OC)c(OC)cc2c1=O	i
Cc1cc(C)c(NC(=O)COc2ccc(C)c(C)c2)c(C)c1	i
O=C(NCc1ccc2c(c1)OCO2)C1CCC(=O)N(CCN2CCOCC2)C1 (stereo not given)	i
CC1(C)Cc2ccccc2-c2nnc(-c3ccccc3)n21	i
O=C1C2[C@H](C(=O)N1c1cccc(Br)c1)C1c3ccccc3C2(C(=O)O)c2ccccc21 (stereo not given in full)	i
COc1cccc(C(=O)Nc2ccc(Nc3nc(C)cc(Nc4ccccc4)n3)cc2)c1	i
COc1ccc(-c2noc([C@@H]3C[C@@H](O)CN3Cc3ccc(Cl)cc3)n2)cc1	i
Cc1ccc(N2C(=O)S/C(=C\c3ccc4c(c3)OCO4)C2=O)cc1	i
CCOc1ccc(C2C(C#N)=C(N)OC3=C2C(=O)CC(c2ccccc2)C3)cc1 (stereo not given)	i
COc1cccc(C2CCN2C(=O)Nc2n[nH]c(CCc3ccccc3)n2)c1 (stereo not given)	i
O=c1oc(-c2ccccc2[N+](=O)[O-])nc2ccc(I)cc12	i
O=C1c2cccc([N+](=O)[O-])c2C(=O)N1c1nc(-c2ccccc2)cs1	i
c1ccc2oc(CN3Cc4[nH]cnc4C[C@H]3c3nc(-c4ccc5c(c4)OCO5)no3)cc2c1	61.0%*
COc1ccc2cc(C(=O)NC(C)=O)c(=Nc3ccc(F)cc3)oc2c1	i
COc1ccc(CN[C@H]2[C@H](O)[C@@H](N(C)CCN(C)C)[C@@H]3OC[C@H]2O3)cc1	i
CNC(=O)c1ccc(-c2cc(NCCN(C)C)nc3[nH]ccc23)o1	i
O=C(c1ccc(Br)cc1)N1CCN=C1SCc1ccccc1F	i

Source: PubChem
